Consider 13 compounds from PubChem BioAssay (NCI).

Test systems include SR leukemia; RPMI-8226 leukemia; OVCAR-8 ovarian; OVCAR-5 ovarian; OVCAR-4 ovarian; SK-OV-3 ovarian; IGROV1 ovarian; OVCAR-3 ovarian; HS 578T breast; NCI/ADR-RES ovarian.
Common to all, as to experiment: NCI-60 one-dose screen, 48 h (100 = growth as untreated, 0 = no growth, -100 = all killed)
Common to all, as to conditions: 10 µM unless noted

About 83,000 compounds went through this panel and 20% of them were active in at least one assay; those are over-represented in the sample as a whole.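 Values shown are percent growth following 48 h exposure of cells in 96-well plates to a single concentration of compound; below 10 was considered active.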 Unmarked numbers belong to inactive results. Activity calls are given as the source filed them.

`C[C@@H]1OCC2(CCN(c3cnc(C(=O)Nc4cc(F)cc5cccnc45)cn3)CC2)[C@@H]1N`: the growth in the assay with SR leukemia is 2.82% (active); with RPMI-8226 leukemia, 55.5%; with OVCAR-8 ovarian, 86.8%; in the assay with OVCAR-5 ovarian, 80%; in the assay on OVCAR-4 ovarian, 14.8%; in the assay with SK-OV-3 ovarian it was 102%. For the same compound, the growth is 28% in the assay on IGROV1 ovarian, 18.7% in the assay with OVCAR-3 ovarian, 66.6% in the assay on HS 578T breast and 76.4% in the assay with NCI/ADR-RES ovarian.
In the case of `Cc1ccc(NC2=C(Cl)C(=O)c3nc(C)ccc3C2=O)c(C)c1`, the growth in the assay on SR leukemia is 10.3%; in the assay with RPMI-8226 leukemia it was -10.4% (active); with OVCAR-8 ovarian, 28.3%; with OVCAR-5 ovarian, -1.15% (active); in the assay with OVCAR-4 ovarian it was -96.5% (active); with SK-OV-3 ovarian, 117%. The growth with IGROV1 ovarian is -58.8% (active); in the assay on OVCAR-3 ovarian, -98.6% (active); in the assay with HS 578T breast, 6.94% (active); with NCI/ADR-RES ovarian, 4.37% (active).
Regarding `CC1=C(C)C(=O)C(Nc2cccc(C)c2)=C(Br)C1=O`, the growth in the assay with SR leukemia was 69.3%; with RPMI-8226 leukemia it was 35.8%; in the assay on OVCAR-8 ovarian, 95.7%; in the assay with OVCAR-5 ovarian, 128%; in the assay on OVCAR-4 ovarian, 69.3%; in the assay on SK-OV-3 ovarian, 85.7%. Also, the growth with IGROV1 ovarian was 84.5%; with OVCAR-3 ovarian it was 110%; with HS 578T breast, 96.1%; in the assay on NCI/ADR-RES ovarian it was 98.1%.
In the case of `Cc1ccc2c(n1)C(=O)C(Cl)=C(Nc1ccccc1C(=O)OC(C)(C)C)C2=O`, the growth with SR leukemia is -30.8% (active); with RPMI-8226 leukemia it was -31.8% (active); in the assay with OVCAR-8 ovarian, 66.8%; in the assay with OVCAR-5 ovarian it was 139%; with OVCAR-4 ovarian, -45.3% (active); with SK-OV-3 ovarian, 105%. The growth with IGROV1 ovarian was 59.6%; with OVCAR-3 ovarian, -63.6% (active); in the assay on HS 578T breast, 84.1%; with NCI/ADR-RES ovarian, 64.2%.
As to `CCCCN1C(=O)/C(=c2\sc3n(c2=O)C2C(NN=3)N(CC)C(=O)N2CC)c2cccc(C)c21` (stereo not given), the growth is 15.1% in the assay with SR leukemia; 20.3% with RPMI-8226 leukemia; 44.6% with OVCAR-8 ovarian; 50.9% with OVCAR-5 ovarian; 53.8% in the assay on OVCAR-4 ovarian; 82% in the assay on SK-OV-3 ovarian. In addition, the growth was 34.7% in the assay with IGROV1 ovarian, 28.9% in the assay on OVCAR-3 ovarian, 34.4% in the assay on HS 578T breast and 24.6% with NCI/ADR-RES ovarian.
`O=C(CSc1nc2ccccc2c(=O)n1-c1ccccc1)N/N=C/c1ccc(Oc2ccc(Cl)cc2)cc1`: the growth with SR leukemia was 70.3%; with RPMI-8226 leukemia, 73.3%; in the assay with OVCAR-8 ovarian, 59.2%; in the assay on OVCAR-5 ovarian, 81.5%; in the assay on OVCAR-4 ovarian it was 73.7%; in the assay on SK-OV-3 ovarian, 83.2%. In addition, the growth in the assay on IGROV1 ovarian is 49.1%; in the assay on OVCAR-3 ovarian it was 111%; with HS 578T breast it was 58.9%; in the assay on NCI/ADR-RES ovarian, 52.7%.
Take `N#Cc1c(-c2cccs2)cc(-c2cnccn2)nc1SCC(=O)N/N=C/c1ccccc1`: the growth with SR leukemia was 55.9%; with RPMI-8226 leukemia, -23.7% (active); with OVCAR-8 ovarian it was 43.4%; with OVCAR-5 ovarian, 87.2%; with OVCAR-4 ovarian, 3.09% (active); with SK-OV-3 ovarian, 106%. Besides, the growth with IGROV1 ovarian was 61.9%; in the assay on OVCAR-3 ovarian it was 27.7%; with HS 578T breast, 40.7%; in the assay with NCI/ADR-RES ovarian, 37%.
Turning to `CCN(CC)CCOc1ccc(C(=C(c2ccccc2)C2CCCC2)c2ccc(OCCN(CC)CC)cc2)cc1`, the growth with SR leukemia is -5.92% (active); with RPMI-8226 leukemia it was -30.8% (active); in the assay with OVCAR-8 ovarian, 40.5%; with OVCAR-5 ovarian, 38.5%; with OVCAR-4 ovarian it was 34.7%; in the assay on SK-OV-3 ovarian it was 21.2%. Further, the growth with IGROV1 ovarian was -40.4% (active); in the assay with OVCAR-3 ovarian, 16.9%; in the assay on HS 578T breast, 12.8%; in the assay on NCI/ADR-RES ovarian it was 97.1%.
For the compound `C#C[C@]1(O)CC[C@H]2[C@@H]3CC=C4c5sc(Nc6cc(C)cc(C)c6)nc5CC[C@]4(C)[C@H]3CC[C@@]21C`, the growth was 11.6% in the assay with SR leukemia; -27.3% (active) in the assay on RPMI-8226 leukemia; 53% in the assay on OVCAR-8 ovarian; 54.5% in the assay with OVCAR-5 ovarian; 47.7% in the assay on OVCAR-4 ovarian; -38.7% (active) with SK-OV-3 ovarian. In addition, the growth with IGROV1 ovarian is 46.8%; in the assay with OVCAR-3 ovarian, 48.9%; in the assay with HS 578T breast, -10.8% (active); in the assay with NCI/ADR-RES ovarian it was 47.7%.
For `CCOC(=O)C1=C(C)NC(C)=C(C(=O)OCc2ccccc2)C1c1cccc(C#N)c1` (stereo not given), the growth in the assay with SR leukemia is 21.7%; with RPMI-8226 leukemia, 32.3%; in the assay on OVCAR-8 ovarian, 48%; in the assay on OVCAR-5 ovarian, 61.3%; with OVCAR-4 ovarian, 71.5%; in the assay on SK-OV-3 ovarian, 75.1%. The growth in the assay with IGROV1 ovarian was 42.1%; with OVCAR-3 ovarian it was 23.6%; with HS 578T breast it was 40.2%; in the assay with NCI/ADR-RES ovarian it was 22.7%.
On to `NCCNC(=O)c1cccc(COc2ccccc2NC(=O)c2cc(Br)c(Br)[nH]2)c1`, for which the growth in the assay with SR leukemia was 8.3% (active); with RPMI-8226 leukemia, 86.8%; with OVCAR-8 ovarian it was 64.6%; in the assay with OVCAR-5 ovarian, 101%; in the assay with OVCAR-4 ovarian, 103%; in the assay with SK-OV-3 ovarian it was 136%. For the same compound, the growth was 88% in the assay on IGROV1 ovarian, 103% with OVCAR-3 ovarian, 100% in the assay on HS 578T breast and 96.7% with NCI/ADR-RES ovarian.
Turning to `O=C(CSc1nc2ccccc2c(=O)n1-c1ccc(S(=O)(=O)Nc2ccc(Cl)nn2)cc1)Nc1ccc(S(=O)(=O)Nc2ccc(Cl)nn2)cc1`, the growth in the assay on SR leukemia was 87.3%; in the assay with RPMI-8226 leukemia, 108%; in the assay on OVCAR-8 ovarian, 103%; with OVCAR-5 ovarian it was 103%; with OVCAR-4 ovarian, 101%; in the assay with SK-OV-3 ovarian, 105%. In addition, the growth with IGROV1 ovarian was 107%; with OVCAR-3 ovarian it was 108%; with HS 578T breast it was 106%; in the assay on NCI/ADR-RES ovarian, 103%.
Regarding `CC(C)=CCC[C@](C)(O)[C@H]1CC[C@]2(C)[C@@H]1CC[C@@H]1[C@@]3(C)CC[C@H](N)C(C)(C)[C@@H]3CC[C@]12C`, the growth is -24.4% (active) in the assay with SR leukemia; -9.63% (active) with RPMI-8226 leukemia; 98.1% with OVCAR-8 ovarian; 108% in the assay with OVCAR-5 ovarian; 97.5% in the assay with OVCAR-4 ovarian; 104% with SK-OV-3 ovarian. Also, the growth with IGROV1 ovarian is 93.3%; in the assay with OVCAR-3 ovarian, 107%; in the assay on HS 578T breast it was 94.6%; with NCI/ADR-RES ovarian, 88.9%.
